HT1080 IDH1KD tx – toxicity to HT-1080 IDH1 knockdown cells (counter line) | HT-1080 IDH1 knockdown viability, ATP luminescence, 48 h | Potency, µM (series often up to 46.1 µM), most hits filed as cytotoxic | 360,000 tested, 2% active | AID 686971
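Luminescent ATP read-out (CellTiter-Glo, 10 min at room temperature) after 48 h compound exposure at 37 °C gave viability of IDH1-knockdown HT-1080 cells. Activity was normalised to DMSO and cell-free wells, then fitted as concentration-response curves.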
KB-3-1 cytotox – KB-3-1 parental cell cytotoxicity. KB-3-1 viability, CellTiter-Glo ATP luminescence, 72 h. 400,000 tested, 1.4% active. Potency, µM (doses to about 46.1 µM), actives largely listed as cytotoxic; further: nearly all actives have a fitted effect of over 60% in size
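Parental KB-3-1 adenocarcinoma cells in phenol-red-free DMEM with 10% FBS were pin-treated with compounds at several concentrations, incubated 72 h at 37 °C, and viability read by CellTiter-Glo luminescence; concentration-effect curves were fitted after normalization.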
SW480 rerep – inducers of DNA re-replication in SW480 colon cancer cells | 340,000 tested, 1.8% active | SW480 DNA re-replication, Hoechst DNA content imaging, 48 h | Potency, µM (doses to about 46.1 µM), most hits filed as activators; further: nearly all actives have a fitted effect of over 55% in size
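Hoechst fluorescence of nuclei (405 nm excitation, 500-530 nm emission) measured by plate-scanning imager after 48 hr compound exposure at 37 C; re-replication scored as increased number of nuclei with elevated intensity.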
HT1080NT lethal – kills 2HG-producing HT-1080-NT fibrosarcoma cells; Potency, µM (titrated, usually from 46.1 µM), usual class: cytotoxic; 360,000 tested, 1.6% active; AID 686970; HT-1080-NT fibrosarcoma viability, CellTiter-Glo ATP luminescence, 48 h;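 further: NT is the 2HG producing partner of a matched IDH1 knockdown line; nearly all actives have a fitted effect of over 55% in size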
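HT-1080-NT; 750 cells/well; 5% FBS RPMI; 48 h compound, 37 degrees C; CellTiter-Glo luminescence; curve fitting and curve-class assignment.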
KB-V1 cytotox – kills drug-selected multidrug resistant KB-V1 cells. KB-V1 MDR cells viability, CellTiter-Glo, 72 h. Potency, µM (top dose mostly 46.1 µM), usual class: cytotoxic. 400,000 tested, 3.4% active; further: nearly all actives have a fitted effect of over 60% in size
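KB-V1 cells (P-gp-expressing MDR subline of KB-3-1) in phenol-red-free DMEM with 10% FBS were exposed to library compounds over a concentration series for 72 h at 37 degrees C. Viability read by CellTiter-Glo luminescence; concentration-effect curves fitted after normalization.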
MCF10A rereplic – induces DNA re-replication in MCF 10a normal breast cells | MCF 10A DNA re-replication, Hoechst nuclear intensity, 48 h | Potency, µM (top dose mostly 46.1 µM), hits mostly activators | 350,000 tested, 2.9% active | AID 624296; further: nearly all actives have a fitted effect of over 50% in size
A number is an active result; – = inactive; ? = inconclusive; · = not tested or not shown. Most compounds without a hit are left out; they make up all but 7.9% or so of the library. The call rests on the fitted dose curve; in most records, active means well fitted curve in the direction sought with a large enough effect; inconclusive means small, poorly fitted or top-dose-only effect, or another doubt; inactive means no such curve, though single readings can be large; an effect the other way counts as inactive or inconclusive.

SMILES | HT1080 IDH1KD tx | KB-3-1 cytotox | SW480 rerep | HT1080NT lethal | KB-V1 cytotox | MCF10A rereplic
CC(=O)Nc1cccc(NC(=O)c2ccco2)c1 | – | – | – | – | – | –
CCCn1c(=N)c(C(=O)NCc2cccnc2)cc2c(=O)n3cccc(C)c3nc21 | · | – | · | · | ? | ·
CCOC(=O)C(C)Sc1nc2c(c(-c3cccs3)c1C#N)CCC2 (centres undefined) | – | – | – | – | – | 16µM
CC(C)(C)OC(=O)N1CCC(c2c(C(=O)NCCN3CCOCC3)cnn2-c2ccccc2)CC1 | · | – | · | · | ? | ·
CCC(C)(C)NS(=O)(=O)c1cc(-c2cc(C)no2)ccc1C | · | – | · | · | – | ·
CCOC(=O)N1CCN(C(=O)CSCC(=O)Nc2nc(-c3ccccc3)cs2)CC1 | – | – | – | – | 16µM | –
COc1cc(OC)c(NS(=O)(=O)c2ccc(Cl)c(C(=O)OC(C)C(=O)N3CCCC3)c2)cc1Cl (centres undefined) | ? | 16µM | – | – | 2.3µM | ?
CC1(C(=O)Nc2ccccc2)Cc2c(-c3cccc(C(N)=O)c3)ccnc2O1 (centres undefined) | – | – | · | – | – | ·
CCCOc1ccc(C(=O)Nc2cc3nn(-c4ccc(CC)cc4)nc3cc2C)cc1 | · | – | · | · | – | ·
COC(=O)c1ccc(N2CCN(C)CC2)c(NC(=O)c2cc3ccccc3o2)c1 | – | – | – | – | 3.3µM | –
Clc1ccc2c(NCCNC3CCCCC3)ccnc2c1 | 21µM | ? | 6.5µM | 15µM | ? | ?
O=C(/C=C/c1ccc(Cl)cc1)c1cccnc1 | ? | ? | ? | – | ? | ?
CCn1c(=O)cc(SCC(=O)Nc2ccc(C)cn2)c2ccccc21 | – | – | ? | – | ? | 10.3µM
Cc1ncoc1C(=O)N1CCc2c([nH]c3ccccc23)C1c1ccccc1F (centres undefined) | – | – | – | ? | – | –
COc1ccc(N/N=C(\C=N\O)C(=O)c2ccc(OC)cc2)cc1 | ? | ? | ? | ? | – | 6.51µM
COc1ccccc1N1CCN(CCCCCCOc2ccc(F)cc2)CC1 | – | ? | ? | – | 3.7µM | ?
C[C@H]1CN([C@@H](C)CO)C(=O)Cc2cc(NC(=O)CCC(F)(F)F)ccc2O[C@H]1CN(C)S(=O)(=O)c1ccc(F)cc1 | ? | 5.17µM | ? | 11.6µM | – | 14.6µM
O=c1oc2c3c(ccc2c2ccccc12)OCN(Cc1ccccc1Cl)C3 | · | – | · | · | – | ·
COC(=O)c1cc(-c2c(C)oc3cc(OC)ccc3c2=O)c(C)o1 | – | – | – | – | 18µM | –
COc1ccc(C2c3ccc4ccccc4c3Oc3ncn(CCN4CCOCC4)c(=N)c32)cc1OC (centres undefined) | – | – | – | – | – | –
Cc1cccc(OC(C)C(=O)N(Cc2cccs2)C2CCS(=O)(=O)C2)c1C (centres undefined) | – | – | – | – | 5.8µM | –
Cc1ccc(-n2c3c(c(=O)[nH]c2=O)C(NC(=O)C(C)(C)C)(C(F)(F)F)C(=O)N3)cc1 (centres undefined) | · | – | · | · | – | ·
Nc1nc(N2CCN(C(=O)c3ccco3)CC2)nc2ccccc12 | – | – | – | – | – | –
CCOc1ccc(CCNC(=O)c2cc3cccc4c3n2CCS4)cc1 | · | – | · | · | – | ·
Cc1cccc(C(=O)NC(=S)Nc2ccc(N3CCOCC3)cc2)c1 | – | – | – | – | 18µM | ?
SMILES | HT1080 IDH1KD tx | KB-3-1 cytotox | SW480 rerep | HT1080NT lethal | KB-V1 cytotox | MCF10A rereplic
COc1cc(/C=N/NC(=O)c2sc3nc(C)cc(C)c3c2N)ccc1O | ? | – | ? | ? | – | 15µM
COc1ccc(-n2c(-c3ccc(Cl)cc3)c[n+]3c2CCc2ccccc2-3)cc1 | 8.2µM | ? | – | 23.1µM | – | –
Cn1c(SCC(=O)NCc2ccccc2)nc2ccccc21 | – | – | – | – | 15µM | –
CCC(C)n1cnc2c(c1=O)c1nc3ccccc3nc1n2Cc1ccc(OC)cc1 (centres undefined) | – | – | – | ? | 15µM | ?
COc1cc(C2CC(=O)c3cnc(N4CCN(Cc5ccccc5)CC4)nc3C2)cc(OC)c1OC (centres undefined) | – | 5.8µM | 2.9µM | – | ? | 13µM
COC(=O)c1cc(Nc2cc(C)c3ccc(O)cc3n2)cc(C(=O)OC)c1 | – | – | ? | – | – | 14.6µM
CN(C)c1ccc(/C=N/Nc2nc3ccccc3o2)cc1 | ? | – | ? | – | – | –
CC(C)COC(=O)C1C(=O)CC(C)(O)C(C(=O)OCC(C)C)C1c1cccnc1 (centres undefined) | – | – | – | – | 16.4µM | –
CCN(CC)c1cc(C)nc2nc(-c3ccc(C)cc3)nn12 | · | – | · | · | – | ·
COc1ccc(Cc2c(-c3ccc(C#N)cc3)nc3c(Cl)cc(C(F)(F)F)cn23)c(C)c1 | – | – | · | – | – | ·
COc1ccc(OC)c(-n2c(=O)[nH]c3cc(C(=O)NCCc4ccc(OC)c(OC)c4)ccc3c2=O)c1 | · | – | · | · | – | ·
O=c1[nH]c2cccc(Cl)c2n(CCNc2ncc(C(F)(F)F)cc2Cl)c1=O | ? | ? | – | 23µM | ? | ?
CCOC(=O)N1CCN(C(=O)c2cc3sccc3n2C)CC1 | – | – | – | – | 13µM | –
Cc1ccccc1-c1nn2c(=O)cc(CN3CCN(C(=O)c4ccccc4Br)CC3)nc2s1 | · | – | · | · | – | ·
CSc1ccc(C(=O)C2CCCN(C(=O)c3ccc4c(c3)no[n+]4[O-])C2)cc1 (centres undefined) | – | – | – | – | ? | 18µM
Cc1cc(C(=O)O)ccc1-c1ccc(/C=C2\NC(=O)N(Cc3ccc(F)cc3)C2=O)o1 | – | – | 9.2µM | – | – | 3.7µM
CN=C1SC(CC(=O)Nc2ccc(F)cc2F)C(=O)N1/N=C/c1ccc(OC(F)F)c(OC)c1 (centres undefined) | – | – | – | – | – | 4.61µM
Cc1cc(C)c2oc(C(=O)Nc3nc4ccc(Cl)cc4s3)cc(=O)c2c1 | · | – | · | · | ? | ·
Cc1cc(Cl)n2c(nc3cc(F)c(F)cc32)c1C#N | 5.17µM | 7.31µM | 6.51µM | 5.8µM | 5.8µM | ?
CC(=O)Nc1ccc(CN2C(=O)C(Cc3ccccc3)ON=C2c2ncccc2C)cc1 (centres undefined) | – | – | · | – | – | ·
C=C(CN(C)C)C(=O)c1ccc(OC2OC(COC(C)=O)C(OC(C)=O)C(OC(C)=O)C2OC(C)=O)cc1 (centres undefined) | 4.6µM | ? | 5.8µM | ? | ? | ?
CN1CC(=O)N(CC(=O)Nc2ccc(OC(F)(F)F)cc2)c2ccccc2C1=O | · | – | · | · | – | ·
O=C(Nc1cc(-c2nc3cc(Cl)ccc3o2)ccc1Cl)c1cccc2ccccc12 | · | – | · | · | – | ·
COc1ccc(-c2nnc(SCC(=O)NC3CCCC3)nc2-c2ccc(OC)c(OC)c2)cc1OC | · | – | · | · | – | ·
CCOC(=O)C(C)(C)NS(=O)(=O)c1ccc(Cl)c([N+](=O)[O-])c1 | – | ? | – | – | – | ?
Cc1ccccc1N1C(=O)C(Oc2ccc(Cl)cc2)C1CNC(C)(C)C (centres undefined) | – | – | ? | – | 5.8µM | –

Compound activity as filed in PubChem.
